Active and inactive are the calls of the source.
Legend:
[1] = system: Plasmodium falciparum Sir2 (PF13_0152, Sir2A); test: Plasmodium falciparum Sir2A binding compounds – biochemical, small-molecule microarray, 635 nm fluorescence, primary screen (AID 1098); conditions: fluorescence 635 nm, higher = more signal;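 note: score merges spot fluorescence intensity with its signal-to-noise ratio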
[2] = probe aDKK1 binding to arrayed compounds – biochemical, biotinylated probe, 635/667 nm fluorescence, primary screen (AID 1099); conditions: small-molecule microarray, higher = more signal;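 note: score merges 667nm spot fluorescence with signal to noise across triplicate slides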
[3] = probe aCHRDL2 binding to arrayed compounds – biochemical, biotinylated probe, 635/667 nm fluorescence, primary screen (AID 1100); conditions: small-molecule microarray, higher = more signal
[4] = change in splice reporter luminescence, either direction, cell-based, HEK293, spliceosome inhibition project, primary screen (AID 1101); conditions: HEK293 splicing luciferase reporter, 24 h, higher = more signal, called active from +8 up or from −8 down;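 note: HEK293 cells carrying a splicing-competent luciferase reporter gene; test concentration not given here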
[5] = target: Fibroblast growth factor 10 (Homo sapiens) (UniProt O15520); test: compounds binding fibroblast growth factor 10 – biochemical, small-molecule microarray, 635 nm fluorescence, primary screen (AID 1102); conditions: FGF10 binding, fluorescence 635 nm, higher = more signal
[6] = system: glycogen synthase kinase-3 (GSK3A per assay name; protocol says GSK3B); test: compounds binding glycogen synthase kinase-3 – biochemical, small-molecule microarray, 635 nm fluorescence, GSK3A, primary screen (AID 1103); conditions: fluorescence 635 nm, higher = more signal; note: the record names both GSK3A and GSK3B
[7] = target: Epidermal growth factor receptor (Homo sapiens) (UniProt P00533); test: compounds binding epidermal growth factor receptor – biochemical, small-molecule microarray, 635 nm fluorescence, primary screen (AID 1104); conditions: EGFR binding, higher = more signal;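 note: score merges 667 nm emission intensity with spot signal to noise over triplicate slides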
[8] = target: Follistatin-related protein 3 (Homo sapiens) (UniProt O95633); test: compounds binding follistatin-related protein 3 – biochemical, small-molecule microarray, 635 nm fluorescence, primary screen (AID 1105); conditions: FSTL3 binding, higher = more signal;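 note: score merges emission near 667 nm and signal to noise per printed spot across three slides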
[9] = target: Dickkopf-related protein 1 (Homo sapiens) (UniProt O94907); test: small molecules binding DKK1 protein – biochemical, small-molecule microarray, 635 nm fluorescence scan, primary screen (AID 1106); conditions: higher = more signal;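 note: score merges emission near 667 nm with signal to noise over three replicate slides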
[10] = system: Inhibin beta A chain (activin A); test: small molecules binding activin A – biochemical, small-molecule microarray, 635 nm fluorescence scan, primary screen (AID 1107); conditions: INHBA, higher = more signal;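 note: mouse activin A protein probed at 4.33 µg/mL on printed slides; score merges bound-protein fluorescence near 667 nm with spot signal-to-noise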
[11] = system: Human papillomavirus type 1a protein E7 (residues 44-93); test: small molecules binding HPV E7 44-93 – biochemical, small-molecule microarray, residues 44-93, 635 nm fluorescence, primary screen (AID 1108); conditions: fluorescence 635 nm, higher = more signal;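 note: E7 fragment applied at 1 µg/mL in TBST for 1 h at 4 C; score combines spot fluorescence with its signal to noise ratio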
[12] = hepatitis C replication reporter changes, two-sided – Huh7 cells, luciferase reporter, HCV replication inhibitor project, primary screen (AID 1109); conditions: Huh7 HCV replicon luciferase reporter, 48 h; higher = more signal;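 note: huh7 hepatoma cells harbouring a luciferase neomycin HCV replicon reporter; luciferase luminescence as measure of HCV replicon replication; test concentration not given here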
[13] = target: Left-right determination factor 2 (Homo sapiens) (UniProt O00292); test: small molecules binding LEFTY2 protein – biochemical, small-molecule microarray, 635 nm fluorescence scan, primary screen (AID 1110); conditions: higher = more signal
[14] = target: Calmodulin-1 (Homo sapiens) (UniProt P0DP23); test: small molecules binding calmodulin-1 with EGTA – biochemical, small-molecule microarray, Cy5-labelled CALM1, profiling panel (AID 1111); conditions: Cy5-CALM1 binding fluorescence, higher = more signal;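 note: labelled calmodulin applied in Tris saline Tween buffer holding calcium plus EGTA and DTT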
[15] = target: Calmodulin-1 (Homo sapiens) (UniProt P0DP23); test: small molecules binding Ca-loaded calmodulin-1 – biochemical, small-molecule microarray, Cy5-labelled CALM1, plus calcium, artefact control for SMM control-protein annotation, profiling panel (AID 1112); conditions: Cy5-CALM1 binding fluorescence, higher = more signal;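 note: score merges spot fluorescence with signal to noise from triplicate slides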
[16] = probe aWnt5a binding to arrayed compounds – biochemical, biotinylated probe, 635/667 nm fluorescence, primary screen (AID 1113); conditions: small-molecule microarray, higher = more signal;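 note: score merges 667 nm fluorescence intensity with signal-to-noise per printed feature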
[17] = probe aShh binding to arrayed compounds – biochemical, biotinylated probe, 635/667 nm fluorescence, primary screen (AID 1114); conditions: small-molecule microarray, higher = more signal;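 note: probe is biotin-labelled aShh protein from a stem cell growth factor screen; measures binding of labelled protein to compounds printed on the slide; score merges feature fluorescence at 667 nm with signal-to-noise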
[18] = probe aNog binding to arrayed compounds – biochemical, biotinylated probe, 635/667 nm fluorescence, primary screen (AID 1115); conditions: small-molecule microarray, higher = more signal;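 note: probe is biotinylated aNog protein used at 0.15 µg/mL for 1 h at 4 C; z-score combines 667 nm fluorescence of each spot with its signal to noise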
[19] = target: Torsin-1A-interacting protein 1 (Homo sapiens) (UniProt Q5JTV8); test: compound microarray binding of lysate hLAP1 – cell lysate, small-molecule microarray, COS7 lysate, 635/667 nm fluorescence, primary screen (AID 1116); conditions: 635 nm fluorescence, higher = more signal
[20] = target: Alpha-bungarotoxin (Bungarus multicinctus) (UniProt P60615); test: compounds binding labelled alpha-BTX control protein – biochemical, small-molecule microarray, Alexa647 label, 635/667 nm fluorescence, artefact control for SMM control protein annotation, profiling panel (AID 1117); conditions: alpha-BTX-A647 binding fluorescence, higher = more signal
Alpha-bungarotoxin (Bungarus multicinctus), sequence (P60615 whole entry, looked up): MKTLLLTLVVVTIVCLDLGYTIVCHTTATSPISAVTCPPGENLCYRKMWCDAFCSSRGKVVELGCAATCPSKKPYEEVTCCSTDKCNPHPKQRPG

Epidermal growth factor receptor (Homo sapiens), sequence (P00533 whole entry, looked up): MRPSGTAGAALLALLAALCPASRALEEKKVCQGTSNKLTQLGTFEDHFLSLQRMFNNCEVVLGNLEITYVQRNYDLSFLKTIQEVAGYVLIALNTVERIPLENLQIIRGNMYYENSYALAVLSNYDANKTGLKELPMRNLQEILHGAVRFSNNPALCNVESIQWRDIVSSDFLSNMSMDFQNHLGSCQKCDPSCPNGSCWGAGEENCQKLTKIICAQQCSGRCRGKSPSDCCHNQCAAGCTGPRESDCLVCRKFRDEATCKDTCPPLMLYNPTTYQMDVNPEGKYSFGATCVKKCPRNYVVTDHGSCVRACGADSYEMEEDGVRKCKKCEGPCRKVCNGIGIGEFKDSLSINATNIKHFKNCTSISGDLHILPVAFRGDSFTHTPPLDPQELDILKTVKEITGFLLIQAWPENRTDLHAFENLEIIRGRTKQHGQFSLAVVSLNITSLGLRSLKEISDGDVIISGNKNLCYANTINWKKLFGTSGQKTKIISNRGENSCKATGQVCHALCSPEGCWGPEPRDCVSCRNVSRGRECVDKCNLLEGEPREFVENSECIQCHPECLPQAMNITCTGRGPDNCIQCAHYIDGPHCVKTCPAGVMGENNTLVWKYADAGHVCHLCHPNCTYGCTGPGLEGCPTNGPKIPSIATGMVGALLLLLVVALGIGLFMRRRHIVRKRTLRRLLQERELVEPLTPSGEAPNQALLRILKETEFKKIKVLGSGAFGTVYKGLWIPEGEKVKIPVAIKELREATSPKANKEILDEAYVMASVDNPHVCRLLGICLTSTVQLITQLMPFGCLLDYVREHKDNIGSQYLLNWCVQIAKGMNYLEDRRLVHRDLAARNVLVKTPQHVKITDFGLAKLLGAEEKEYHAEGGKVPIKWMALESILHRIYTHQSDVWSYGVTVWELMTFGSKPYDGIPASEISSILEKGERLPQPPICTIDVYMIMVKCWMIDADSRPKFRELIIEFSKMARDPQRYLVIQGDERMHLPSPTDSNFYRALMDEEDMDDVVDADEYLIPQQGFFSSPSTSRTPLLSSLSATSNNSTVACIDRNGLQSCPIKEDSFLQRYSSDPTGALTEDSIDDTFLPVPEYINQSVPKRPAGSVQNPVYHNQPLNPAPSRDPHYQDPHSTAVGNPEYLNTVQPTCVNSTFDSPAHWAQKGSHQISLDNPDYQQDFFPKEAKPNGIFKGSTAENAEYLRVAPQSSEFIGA
Fibroblast growth factor 10 (Homo sapiens), sequence (O15520 whole entry, looked up): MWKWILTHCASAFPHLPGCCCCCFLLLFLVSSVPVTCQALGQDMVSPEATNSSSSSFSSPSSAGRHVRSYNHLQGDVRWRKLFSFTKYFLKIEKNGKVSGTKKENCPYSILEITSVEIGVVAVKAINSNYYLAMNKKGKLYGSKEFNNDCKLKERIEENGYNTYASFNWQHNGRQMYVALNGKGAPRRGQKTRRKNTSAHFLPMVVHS
Dickkopf-related protein 1 (Homo sapiens), sequence (O94907 whole entry, looked up): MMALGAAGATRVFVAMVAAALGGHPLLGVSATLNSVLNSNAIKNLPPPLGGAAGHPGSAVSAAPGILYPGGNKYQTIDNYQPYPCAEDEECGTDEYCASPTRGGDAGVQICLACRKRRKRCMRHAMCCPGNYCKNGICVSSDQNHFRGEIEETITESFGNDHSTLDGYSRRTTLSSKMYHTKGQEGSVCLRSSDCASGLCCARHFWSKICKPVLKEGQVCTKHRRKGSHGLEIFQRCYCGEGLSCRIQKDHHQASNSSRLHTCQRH
Follistatin-related protein 3 (Homo sapiens), sequence (O95633 whole entry, looked up): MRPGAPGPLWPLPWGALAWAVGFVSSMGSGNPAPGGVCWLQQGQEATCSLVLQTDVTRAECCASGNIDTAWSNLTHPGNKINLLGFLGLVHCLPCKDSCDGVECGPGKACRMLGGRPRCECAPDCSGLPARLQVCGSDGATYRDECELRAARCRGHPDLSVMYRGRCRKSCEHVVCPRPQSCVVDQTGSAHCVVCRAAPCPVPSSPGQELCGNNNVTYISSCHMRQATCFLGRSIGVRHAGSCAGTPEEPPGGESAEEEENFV
Left-right determination factor 2 (Homo sapiens), sequence (O00292 whole entry, looked up): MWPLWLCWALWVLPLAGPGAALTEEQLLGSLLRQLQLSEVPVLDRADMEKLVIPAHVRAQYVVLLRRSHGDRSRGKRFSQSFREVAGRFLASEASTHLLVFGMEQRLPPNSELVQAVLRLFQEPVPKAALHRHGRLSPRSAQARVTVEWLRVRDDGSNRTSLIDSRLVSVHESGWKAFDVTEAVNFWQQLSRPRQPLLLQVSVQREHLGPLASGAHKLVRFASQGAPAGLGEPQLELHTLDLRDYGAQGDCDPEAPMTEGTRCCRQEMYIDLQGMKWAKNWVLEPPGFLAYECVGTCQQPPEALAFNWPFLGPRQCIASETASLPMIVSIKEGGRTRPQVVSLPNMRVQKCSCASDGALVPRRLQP
Torsin-1A-interacting protein 1 (Homo sapiens), sequence (Q5JTV8 whole entry, looked up): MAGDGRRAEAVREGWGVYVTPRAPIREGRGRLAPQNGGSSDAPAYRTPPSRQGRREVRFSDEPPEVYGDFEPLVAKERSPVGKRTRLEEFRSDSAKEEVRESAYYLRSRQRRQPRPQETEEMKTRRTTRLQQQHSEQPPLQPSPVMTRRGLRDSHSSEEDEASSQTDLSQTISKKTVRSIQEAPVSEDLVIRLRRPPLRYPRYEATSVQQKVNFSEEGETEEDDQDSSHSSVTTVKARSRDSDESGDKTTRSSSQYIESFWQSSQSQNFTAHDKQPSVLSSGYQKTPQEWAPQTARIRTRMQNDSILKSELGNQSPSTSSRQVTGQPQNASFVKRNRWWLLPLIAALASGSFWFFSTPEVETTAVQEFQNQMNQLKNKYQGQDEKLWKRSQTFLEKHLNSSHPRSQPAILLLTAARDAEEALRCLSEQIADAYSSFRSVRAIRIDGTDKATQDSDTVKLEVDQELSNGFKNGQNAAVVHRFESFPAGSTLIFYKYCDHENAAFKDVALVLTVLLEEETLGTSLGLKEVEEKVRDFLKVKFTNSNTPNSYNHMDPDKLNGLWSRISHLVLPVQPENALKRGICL

Row | SMILES | composite z-score [1] | composite z-score [2] | composite z-score [3] | z-score [4] | composite z-score [5] | composite z-score [6] | composite z-score [7] | composite z-score [8] | composite z-score [9] | composite z-score [10] | composite z-score [11] | z-score [12] | composite z-score [13] | composite z-score [14] | composite z-score [15] | composite z-score [16] | composite z-score [17] | composite z-score [18] | composite z-score [19] | composite z-score [20]
1 | O=C1NC(=O)C2C1C=CC(C(O)Cc1ccccc1)N2Nc1ccc(Cl)cc1Cl (stereo not given) | 1.2 | 0.931 | 1.09 | 1.8 (inactive) | 0.175 | -0.0984 | -0.854 | 0.236 | -1.18 | 1.07 | -1.97 | 0.458 | -1.29 | 1.73 | 0.634 | -0.0825 | 0.171 | 0.155 | 0.588 | 1.57
2 | CCCCCN1CC=CC23O[C@@H]4/C=C\CCCOC(=O)C4[C@H]2C(=O)N(CCCO)[C@@H]3C1=O (stereo not given in full) | 0.93 | -0.175 | 0.062 | 0.308 (inactive) | 0.0154 | 1.06 | -0.346 | -0.352 | -0.663 | 1.41 | 0.626 | -0.549 | -0.174 | -0.113 | 0.132 | -0.128 | -0.214 | -0.244 | 2.88 | -0.0566
3 | [N-]=[N+]=Nc1ccccc1C[C@]1(C(=O)NCC(O)CO)N=C(c2ccc(OCCCO)cc2)O[C@H]1c1ccccc1N=[N+]=[N-] (stereo not given in full) | 0.535 | 0.963 | 0.704 | -1.19 (inactive) | -0.255 | -0.517 | -0.363 | -0.736 | -1.12 | 1.01 | 0.577 | -1.74 | -0.588 | 0.771 | 0.839 | -0.0285 | 0.232 | -0.0592 | 0.407 | 0.15
4 | CCOC(=O)C[C@H]1[C@H](OC(=O)c2cc3ccccc3oc2=O)[C@@H](NC(=O)C2CCCCC2)c2cc(OCCCO)ccc2N1C(=O)c1ccccc1 | 0.784 | -0.23 | -0.377 | -1.45 (inactive) | 0.995 | 0.692 | 0.593 | 0.708 | 0.5 | 0.707 | 0.992 | -0.947 | 0.493 | -0.105 | -0.236 | -0.0405 | -0.138 | -0.266 | 0.294 | -0.0403
5 | CC(C)c1ccc(NN2C(C(O)c3cc(C(F)(F)F)cc(C(F)(F)F)c3)C=CC3C(=O)N(c4ccccc4)C(=O)C32)cc1 (stereo not given) | 0.91 | 0.74 | 0.8 | -0.753 (inactive) | -0.329 | 0.543 | -0.911 | -0.486 | -0.551 | 0.655 | 1.35 | -0.748 | -0.931 | 1.55 | 0.647 | -0.0704 | 0.37 | 0.897 | 0.831 | 0.817
6 | CCOC(=O)[C@H]1C/C=C/C[C@H](C(=O)OCC)C(=O)O[C@H]2[C@@H](OC)O[C@H](CO)[C@@H](OC(=O)Nc3cccc(F)c3)[C@@H]2OC1=O | 1.39 | -0.438 | -0.174 | 0.68 (inactive) | 0.687 | 0.327 | -0.226 | -0.0088 | 0.254 | 0.519 | 1.14 | -3.56 | -0.169 | -0.192 | -0.273 | -0.0243 | 0.0818 | 1.93 | 0.556 | 0.729
7 | COCCn1c(C(=O)N2CCCC2)cc2c1C[C@H]1CN(C(=O)c3ccccc3)[C@@](Cc3ccc(F)cc3)(C(=O)OC)[C@@H]21 | 1.17 | 0.418 | 0.43 | -0.604 (inactive) | -0.149 | 1.31 | 0.291 | 0.664 | 0.131 | 0.593 | 1.43 | -1.42 | -0.0638 | 2.41 | 0.954 | 0.402 | 0.636 | -0.489 | 2.88 | 0.476
8 | CS(=O)(=O)CCOC(=O)C1=CC(CCCO)=CC(c2ccc(CN3CCCC3)cc2)N(Cc2cc3c(cc2Br)OCO3)C=C1C(=O)OCCS(C)(=O)=O (stereo not given) | 1.52 | 0.525 | 0.555 | -0.9 (inactive) | 1.2 | 1.27 | 0.422 | 0.634 | 0.232 | 1.29 | 0.981 | -2.33 | 0.538 | 1.33 | 0.484 | 0.0765 | 0.171 | 1.27 | 2.44 | 1.62
9 | COC(=O)[C@@]1(Cc2ccc(F)cc2)[C@H]2c3cc(C(=O)N4CCCC4)n(Cc4cc(C)n(C)n4)c3C[C@H]2CN1C(=O)c1ccccc1 | 0.89 | 1.01 | 1.4 | -3.14 (inactive) | 0.533 | 0.775 | -0.144 | -0.261 | -0.449 | 1.28 | 0.95 | -1.17 | -0.857 | 2.36 | 1.38 | 0.143 | 0.356 | 2.16 | 3.13 | 0.251
10 | C[C@@]1([C@@H](NC(=O)c2ccccc2)c2ccc(-c3ccccc3)cc2)C[C@H]1C1CCCCC1 | -0.443 | 1.18 | 1.26 | 0.665 (inactive) | -0.145 | -0.82 | -0.573 | -0.503 | -0.932 | 1.09 | -0.752 | 0.602 | -0.535 | 1.32 | 1.19 | -0.006 | -0.353 | 0.18 | 0.294 | -0.272
11 | C=CCOC(=O)[C@@H]1[C@H]2C(=O)O[C@H](c3ccccc3)[C@H](c3ccccc3)N2[C@H](c2ccc(OCCOC(=O)[C@@H]3C[C@@H]4C(=O)N[C@@H](CCCCN(C)C)C(=O)N4[C@@H]3c3ccc(O)cc3)cc2)[C@@]12C(=O)Nc1ccc(I)cc12 | 1.14 | -0.0242 | 0.0749 | -0.0143 (inactive) | 0.767 | 1.13 | 1.01 | 1.04 | 1.11 | 0.347 | 1.34 | -2.84 | 0.696 | 0.846 | -0.0759 | -0.0927 | 0.432 | -0.12 | 0.454 | 0.78

Source: PubChem BioAssay
